This is a sample that favours compounds with a hit; in the whole collection about 1.5% have one here.
Eya2 phos inh: inhibitors of human Eya2 phosphatase activity | recombinant Eya2, OMFP fluorescence dephosphorylation (OMFP is methylfluorescein phosphate) | Potency, µM (doses to about 76.9 µM), actives largely listed as inhibitors | 330,000 compounds, 0.006% hits | AID 488837
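Eya2 (0.2 uM) preincubated 10 min at ambient with compound, then OMFP substrate added at 50 uM; 10 min reaction in 50 mM HEPES pH 7.5, 50 mM NaCl, 5 uM MgCl2, 0.05% BSA, 1 mM DTT. Fluorescence read at Ex 485/Em 525 nm.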
TrxR1 inh: rat TrxR1 inhibition | O89049 | recombinant rTrxR1, NADPH fluorescence consumption, selenite substrate | Potency, µM (top dose mostly 114 µM), most hits filed as inhibitors | 390,000 compounds, 1% hits | AID 588453; further: nearly all actives have a fitted effect of over 65% in size
Target sequence (O89049 whole entry, looked up): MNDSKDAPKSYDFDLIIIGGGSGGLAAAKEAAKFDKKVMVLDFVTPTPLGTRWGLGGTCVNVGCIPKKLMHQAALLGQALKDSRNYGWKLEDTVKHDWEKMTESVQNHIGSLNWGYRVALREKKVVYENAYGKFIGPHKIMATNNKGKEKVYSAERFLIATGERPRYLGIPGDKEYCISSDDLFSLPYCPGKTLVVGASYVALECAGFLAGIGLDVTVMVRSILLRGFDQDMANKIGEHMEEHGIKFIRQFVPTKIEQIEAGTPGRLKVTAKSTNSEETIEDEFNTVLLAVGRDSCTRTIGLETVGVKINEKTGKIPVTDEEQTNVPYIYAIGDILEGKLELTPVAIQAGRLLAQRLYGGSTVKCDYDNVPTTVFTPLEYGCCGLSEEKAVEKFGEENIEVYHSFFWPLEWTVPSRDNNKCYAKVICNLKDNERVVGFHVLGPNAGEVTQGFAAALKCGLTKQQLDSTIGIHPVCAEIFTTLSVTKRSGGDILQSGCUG
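Rat TrxR1 (90 nM in the dispensed reagent) was pre-reduced with 400 uM NADPH for 5 min at room temperature, then incubated with compound for 15 min. After 400 uM selenite was added, NADPH fluorescence (Ex 340/Em 450 nm) was followed for 8 min.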
IDH1 R132H inh: inhibitors of human mutant IDH1 R132H. O75874. IDH1-R132H enzyme, NADPH consumption, diaphorase/resazurin fluorescence. Potency, µM (top dose mostly 76.6 µM), usual class: inhibitors. 390,000 compounds, 0.093% hits; further: nearly all actives have a fitted effect of over 65% in size
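IDH1-R132H (0.5 ug/mL dispensed) in pH 7.5 Tris buffer was preincubated 30 min with compound, then given a substrate mix of 0.016 mM NADPH and 2 mM alpha-KG for 80 min at room temperature; remaining NADPH was read by diaphorase/resazurin fluorescence.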
TrxR1 substrate: substrates of rat thioredoxin reductase 1; O89049; purified TrxR1 substrate turnover, NADPH consumption readout; Potency, µM (top dose mostly 114 µM); 390,000 compounds, 0.01% hits; further: nearly all actives have a fitted effect of over 50% in size
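Rat TrxR1, dispensed at 90 nM, was prereduced with 400 uM NADPH (final) for 5 min at ~22 deg C, then incubated with compound 15 min before 400 uM selenite. A first-read NADPH fluorescence drop versus no-compound background flagged substrates.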
Coupling enz: inhibits coupling enzyme system, counter-screen for aldolase hits | activity change, negative = inhibition, % at 58.2 µM, hits read low | coupling enzyme system counterscreen, AmpLite Red fluorescence | 290,000 compounds, 0.67% hits | AID 2472; in the data active means activity change below about -30%
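Counterscreen lacking aldolase: glyceraldehyde-3-phosphate coupling-enzyme reagent preincubated 10 min at RT with compound (at 57.5 uM final), then substrate/coupling system with AmpLite Red added; fluorescence read at 525/598 nm after 20 min RT.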
A number is an active result; n = inactive; u = inconclusive; x = no result shown; [ ] = another dose, or the depositor's remark. Unless noted, the call rests on the fitted dose curve; in most records, active means well fitted curve in the direction sought with a large enough effect; inconclusive means small, poorly fitted or top-dose-only effect, or another doubt; inactive means no such curve, though single readings can be large; an effect the other way counts as inactive or inconclusive.

SMILES	Eya2 phos inh	TrxR1 inh	IDH1 R132H inh	TrxR1 substrate	Coupling enz
O=c1oc2c(CN3CCN(CCO)CC3)c(O)ccc2cc1-c1ccccn1	n	45µM	n	n	n
O=C1OC(Nc2nc3ccccc3s2)c2ccccc21 (centres undefined)	n	n	n	n	n
CC1(OC(=O)C2CCCC2)C(=O)C=C2C=C(c3ccsc3)N(c3ccccc3)C=C2C1=O (centres undefined)	n	n	n	n	n
CN1CCCN(S(=O)(=O)c2ccccc2)CC1	n	n	n	u	n
O=C1CCCc2c1cc(C(=O)NC1CCSC1=O)c(=O)n2-c1ccccc1 (centres undefined)	n	n	n	n	-37.8
COc1cc2nc(N3CCCCC3)nc(NC3CCN(Cc4ccccc4)CC3)c2cc1OC	x	n	x	n	x
CN(C)c1ccc(/C=[N+]2\C(=O)CC(=O)NC2=O)cc1	x	n	x	n	x
CC(C)Nc1nc(C#N)nc(Nc2ccccc2)n1	x	x	x	x	n
O=Cc1ccc(CS)cc1	x	n[0.0914 µM]	x	n	x
CCC(CC)C(=O)Nc1ccc(-c2cn3cccnc3n2)cc1	n	79µM	n	n	n
CCOC(=O)C1(C)C=C(Nc2ccc(OC)cc2)C(=O)N1c1ccc(OC)cc1 (centres undefined)	n	n	n	n	n
CCOC(=O)C1=C(C)OC(N)=C(C#N)C1c1c(C)nn(-c2ccccc2)c1Cl (centres undefined)	n	n	n	n	-51.3
COC(CN(C(=O)CCl)C(C(=O)NC1CCCCC1)c1ccc(Cl)cc1)OC (centres undefined)	n	35µM	n	n	n
CCC1C(=O)CC2CCN3C(=O)CCC1C23 (centres undefined)	x	n	x	n	n
CCN1C(=O)/C(=C\c2cccc(OC(=O)c3ccco3)c2)SC1=S	n	n	n	n	-38
COc1ccccc1NC(CC(=O)c1ccccc1)C(=O)OCC(=O)c1ccc(F)cc1 (centres undefined)	n	35µM	n	n	n
Cn1c(N)c(C(=O)COC(=O)c2cc(-c3ccco3)nc3ccccc23)c(=O)n(C)c1=O	n	12.6µM	n	n	n
CCC[C@H](NC(=O)[C@H](CC(C)C)N(C)C(=O)CNC(=O)[C@@H](NC(=O)[C@H](Cc1ccccc1)NC(=O)[C@H](CCCCN)NC(=O)[C@@H](N)CC(=O)O)C(C)C)C(N)=O	x	x	x	x	n
CC(C)c1cc(C(C)C)c(S(=O)(=O)Nc2cccc3cccnc23)c(C(C)C)c1	x	x	x	x	n
O=C(NCc1ccc2[nH]c3c(c2c1)CCCC3)c1ccc(S(=O)(=O)N2CCOCC2)cc1	n	n	n	n	n
Nc1cc2nsnc2cc1Br	n	n	n	u	-32
CCOC(=O)c1c(NC(=S)Nc2ccccc2)sc2c1CC(C)(C)SC2	n	u	n	n	n
C1NNCC12CNNC2	x	n	x	n	x

Source: PubChem
